Sampled rows, rich in hits. Any-hit rate of the full collection: about 21%.
Pf growth 48h: Primary qHTS for delayed death inhibitors of the malarial parasite plastid, 48 hour incubation; P. falciparum luciferase growth in erythrocytes, 48 h; Potency, µM (titrated, usually from 28.7 µM), for the others: top-dose activity change, negative = inhibition, most hits filed as inhibitors; actives 5.9% (n = 310,000); AID 504832, 2011; active means well fitted inhibition curve with a large enough effect; inconclusive means small, poorly fitted or top-dose-only effect, or another doubt; inactive means no such curve, though single readings can be large or run the other way; further: potency means the concentration at half of the fitted maximal effect; on the % scale 0 is the no-effect control and ±100 the full control effect
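Growth was read as firefly luciferase luminescence after a 48 h, 37 C, 5% CO2 exposure of compounds to reporter-bearing P. falciparum cultures (0.1% parasitemia, 2% hematocrit final) in Albumax-supplemented RPMI 1640.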
NS1 inh: qHTS Assay for Inhibitors of Influenza NS1 Protein Function; Potency, µM (titrated, usually from 46.1 µM), for inactives: top-dose activity, positive = more growth; actives 0.4% (n = 270,000); AID 2326, 2010; further: potency means the concentration at half of the fitted maximal effect; actives are rising curves; nearly all actives have a fitted effect of over 50% in size
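Read-out: OD600 growth recovery of NS1-expressing budding yeast. Cells grown overnight at 30C in -URA glucose medium, washed, resuspended and diluted 1:100 in 2% galactose assay medium, pH 6.0. Same strain lacking NS1 served as positive control.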
SARS PLP yeast: qHTS of Yeast-based Assay for SARS-CoV PLP; AID 485353, 2010; Potency, µM (titrated, usually from 32.9 µM), inactives show top-dose activity, positive = growth rescue, hits mostly activators; actives 0.19% (n = 330,000); S. cerevisiae expressing SARS-CoV PLpro, growth rescue; further: potency means the concentration at half of the fitted maximal effect; 0% is about no effect; nearly all actives have a fitted effect of over 55% in size
Pf growth 96h: Primary qHTS for delayed death inhibitors of the malarial parasite plastid, 96 hour incubation | Potency, µM (highest dose often 28.7 µM), for inactives: at the top dose activity change, negative = inhibition, actives largely listed as inhibitors | P. falciparum luciferase reporter growth, 96 h | actives 6.9% (n = 320,000); active means well fitted inhibition curve with a large enough effect; inconclusive means small, poorly fitted or top-dose-only effect, or another doubt; inactive means no such curve, though single readings can be large or run the other way; further: potency means the concentration at half of the fitted maximal effect; on the % scale 0 is the no-effect control and ±100 the full control effect
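96 h incubation, 37 C, 5% CO2, of luciferase-reporter P. falciparum-infected RBCs (2% hematocrit, 0.05% parasitemia final) with test compounds; endpoint luminescence.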
Cycloheximide cs: Cycloheximide Counterscreen for Small Molecule Inhibitors of Shiga Toxin | cell reporter, cycloheximide protein synthesis inhibition counterscreen | max response, % | actives 12% (n = 300,000); in the data active means max response mostly above about 13%, no sharp cut-off; inactive means mostly below about 14%; further: read at 38.3 µM for the half of the compounds with a filed dose; 0% is about no effect
Shiga toxin inh: A qHTS for Small Molecule Inhibitors of Shiga Toxin | Vero cells, Shiga toxin protein synthesis inhibition reporter | inhibition, % at 38.7 µM | actives 9.2% (n = 290,000) | AID 2315, 2010; in the data active means inhibition mostly above about 28%, no sharp cut-off; inactive means mostly below about 43%; further: 0% is about no effect
* hit, by the source's call; i = inactive; ? = inconclusive; / = no result shown; [ ] = dose if it differs, or a comment. Unless noted, the call rests on the fitted dose curve.

SMILES	Pf growth 48h	NS1 inh	SARS PLP yeast	Pf growth 96h	Cycloheximide cs	Shiga toxin inh
COc1cnc(-c2ccccn2)[nH]c1=O	0.0%	/	13.7%	5.86µM*	-0.5	29.7
CC(=O)Nc1ccc2nc(SCC(=O)Nc3ccc(N4CCOCC4)c(Cl)c3)sc2c1	35.3%	-10.8%	5.3%	3.6%	68.6*	98.0*
C/C(=N\NC(=O)c1nn(C)cc1Br)c1cccc(NC(=O)C(C)(C)C)c1	?	4.3%	4.7%	?	32.0*	97.9*
O=C(O)COc1ccc(/C=C2\SC(=Nc3ccccc3)N(c3ccccc3)C2=O)cc1	0.4%	/	0.3%	-10.0%	-2.1	17.4
O=C(Nc1ccc(F)cc1F)c1cc2n(n1)C(C(F)(F)F)C1CCCCC1N2 (configuration not stated)	15.7%	-2.5%	-7.6%	-13.5%	29.6*	83.9*
COc1ccccc1-c1nnc(SCC(=O)Nc2cccnc2Cl)n1C	/	/	-5.7%	/	/	/
CC(C)N=C(N)N=C(N)Nc1ccc(Cl)cc1	1.17µM*	/	/	0.329µM*	/	/
COc1ccc(CCNC(=O)c2ccc(CNS(=O)(=O)c3cc(C)ccc3C)cc2)cc1OC	/	-7.1%	-5.7%	5.22µM*	1.1	-10.7
NC1=NC2(CCCC2)N=C(Nc2ccccc2)N1	?	4.2%	0.0%	1.47µM*	-3.9	-9.4
CCc1cccc(NC2c3ccccc3C(=O)N2c2ccc(C)cn2)c1 (configuration not stated)	/	-72.2%	-6.5%	?	40.6	89.7*
O=C(Nc1cccc(O)c1)c1cnn2cccnc12	/	9.3%	8.3%	-5.9%	40.0*	101.5*
Cc1ccc(OCC(O)Cn2nc(C)cc2C)cc1 (configuration not stated)	-2.7%	-3.5%	-0.6%	5.1%	9.2	28.0
O=c1c2ccccc2ncn1Cc1cccc2ccccc12	?	-0.4%	0.9%	-1.0%	-2.9	42.1
CC(C)(C)OC(=O)N1CCN(C(=O)c2[nH]cnc2C(=O)Nc2cccc(Cl)c2)CC1	4.15µM*	/	0.5%	?	/	/
CN(C)S(=O)(=O)c1ccc(N2CCCC2)c(C(=O)NNC(=O)COc2cccc(F)c2)c1	-8.1%	/	-1.3%	7.6%	/	/
COc1ccc(NC2CCCN(C(=O)c3c(C)noc3C)C2)cc1 (configuration not stated)	?	3.2%	1.9%	1.85µM*	-2.9	-15.1
C=CCn1c(COc2cccc(C)c2)nnc1SC(C)C(=O)NC1CC1 (configuration not stated)	?	/	-6.6%	13.1µM*	/	/
COc1ccccc1CNC(=O)[C@H](C)NC(=O)C1CCN(C(=O)[C@@H](N)C(C)C)CC1	7.9%	-4.5%	-4.9%	32.4%	-2.7	1.2
COc1ccc(N2C(=O)CC2(/C=C/c2ccccc2OC)C(=O)NC2CCCC2)cc1 (configuration not stated)	11.7µM*	4.4%[9.22 µM]	-30.4%	27.5%	3.3	-2.2
Cc1ccccc1NC(=O)C(=Cc1ccc(C(=O)O)cc1)C(=O)Nc1ccccc1C	3.7µM*	-1.6%	0.5%	?	-1.6	-8.1
Cc1cc(C)c(S(=O)(=O)N2CCN(c3ccccn3)CC2)c(C)c1	-12.5%	/	-1.1%	?	/	/
CCc1ccccc1NC(=O)CCc1c(C)nc(SC)nc1C	-25.2%	6.5%	-1.1%	?	-1.9	30.0
COc1cc(C)c(N(C(C)=O)c2ccccc2)c(C)c1	5.86µM*	?	14.1%	/	-3.2	-7.3
Cc1ccnc(NC(=O)c2cc3ccccc3oc2=O)c1	35.7%	-1.1%	4.1%	43.7%	27.1*	121.6*
CCN(CC)c1ncnc2sc(C(=O)N3CCN(c4ccccc4)CC3)c(C)c12	0.0%	-59.4%	-5.4%	-3.1%	-0.8	10.5
SMILES	Pf growth 48h	NS1 inh	SARS PLP yeast	Pf growth 96h	Cycloheximide cs	Shiga toxin inh
COc1ccc(C(=O)CSc2n[nH]c(-c3ccco3)n2)cc1	8.2%	-99.2%	0.8%	1.17µM*	-2.1	11.0
CCOC(=O)c1ccccc1NC(=O)c1cc2sccc2n1C	-11.6%	-9.7%	-2.5%	?	-0.6	-6.2
CC(C)NC(=O)NC(=O)COC(=O)c1cc[n+]([O-])cc1	6.0%	/	-2.1%	30.7%	-3.5	2.3
Cc1ccc(C2C3C(=O)N(c4ccc(C)cc4)C(=O)C3N3CCCN23)cc1 (configuration not stated)	?	-1.3%	-1.9%	?	4.3	-6.5
O=C(NC1(C(F)(F)F)NC(=O)N(Cc2ccccc2)C1=O)c1cccnc1 (configuration not stated)	/	0.6%	-4.5%	2.94µM*	-5.3	-22.8
CCCC1(c2ccccc2)NC(=O)N(CC(=O)Nc2cc(S(=O)(=O)N3CCOCC3)ccc2Cl)C1=O (configuration not stated)	-24.3%	/	2.8%	13.1µM*	-1.4	39.2
CCC1CCCCN1C(=S)NC(=O)c1cccc([N+](=O)[O-])c1 (configuration not stated)	?	-11.9%	3.4%	?	-2.6	29.8
Cc1ccc(NC(=O)c2ccccc2)s1	-51.6%	-34.5%	-20.8%	11.5%	38.6*	100.2*
C=CCNC(=S)N1CCC(Cc2ccccc2)CC1	?	-72.1%	0.3%	11.7µM*	-1.7	-10.0
CCn1c(SCC(=O)NCc2ccccc2)nnc1C(CO)NC(=O)c1ccccc1 (configuration not stated)	-4.3%	9.7%	2.5%	10.9%	-2.2	-4.4
Cc1cc(C)nc(SCc2nc3ncccn3c2Br)n1	8.28µM*	-7.5%	-5.3%	4.15µM*	-5.7	6.0
O=C1COc2ccc(C(=O)CSc3nnc(NCc4ccccc4)s3)cc2N1	?	-1.2%	-0.1%	?	-2.2	-5.4
CC1(C)CC2=C(CO1)C(=S)NC(c1ccccc1)N2CC1CCCO1 (configuration not stated)	?	-1.5%	0.2%	?	-0.8	-1.7
CCC1=C(OC(=O)N(CC)CC)N2C(=O)OC(=NCC3CC3)[C@]2(Cc2ccccc2)[C@H]2C1=CC[C@H]1C(=O)N(CC(=O)OC)C(=O)[C@H]12	5.86µM*	-4.8%	-2.6%	7.38µM*	-2.6	-4.5
CCOc1cc(/C=C/c2nc3ccccc3s2)ccc1OCC(=O)N1CCOCC1	0.0%	-28.0%	10.4%	0.0%	15.9*	37.3*
COc1ccc(N(CC(=O)NCCSc2ccccc2)S(=O)(=O)c2ccccc2)cc1OC	3.0%	0.0%	0.8%	35.3%	-4.1	5.6
Clc1c(CSc2nc3ccccc3o2)nc2sccn12	72.5%	-57.5%	-16.2%	0.0%	30.3*	152.2*
Cc1cccc(Nc2c([N+](=O)[O-])ccc3nonc23)c1	8.5%	-1.9%	-0.2%	i	0.6	16.1
CCOC(=O)CN(C)Cc1cn[nH]c1-c1ccc2cc(OC)ccc2c1	3.4%	-4.9%	2.8%	?	19.6	19.8
O=S(=O)(NCc1cn2ccccc2n1)c1cc(F)ccc1F	-14.5%	-1.0%	-12.1%	22.1%	7.7	-6.6
COc1ccccc1NC(=O)CSCC(=O)N1c2ccccc2CCc2ccccc21	?	-42.4%	9.1%	5.86µM*	-1.5	-12.0
Cc1c(CCOC(=O)C23CC4CC(CC(C4)C2)C3)sc[n+]1CC#N	?	/	-0.9%	?	10.1	-8.9

Screens: PubChem, National Center for Advancing Translational Sciences (NCATS)
